# Measurements: PubChem BioAssay (Tox21)
# Results filed as inconclusive are left out. Values without a mark were called inactive. Calls come from the whole dose curve. Square brackets hold non-standard residues; d marks the D form. Peptide text beside a SMILES is read from it. * marks the point of attachment. Sta = CC(C)C[C@H](N)[C@@H](O)CC(=O)O; Isovaleryl = CC(C)CC(=O)*
# Assay: p53 small molecule agonists, cell-based qHTS assay with human liver microsomes: qHTS cell viability counter screen (AID 1963579); note: nearly all actives have a fitted effect of over 45% in size
# Details: p53RE-bla HCT-116 viability, ATP luminescence, 16 h, HLM; series mostly up to 66 µM; activity change, negative = cytotoxicity: at the top concentration
# Source text: National Center for Advancing Translational Sciences [NCATS]
# Division of Preclinical Innovation [DPI]
# U.S. Environmental Protection Agency [EPA]
# National Institutes of Environmental Health Sciences [NIEHS]
# National Toxicology Program [NTP]
# U.S. Food and Drug Administration [FDA]
# p53, a tumor suppressor protein, is activated following cellular insult, including DNA damage and other cellular stresses. The activation of p53 regulates cell fate by inducing DNA repair, cell cycle arrest, apoptosis, or cellular senescence. The activation of p53, therefore, is a good indicator of DNA damage and other cellular stresses. […] The activation of the reporter gene under culture conditions can be detected by fluorescence intensity. This cell line was used to screen the Tox21 10K compound library in the condition of presence of human liver microsomes and to identify agonists that activate the p53 signaling pathway after in vitro metabolic activation (Ooka et al., Archive of Toxicology 96:1975-1987, 2022).
# Tox21 Assay Protocol Summary:
# The p53RE-bla cells were dispensed at 4,000cells/3ul/well in 1536-well black-clear bottom plates. After the assay plates were incubated at 37 C, 5% CO2 incubator for 5 hours, 23 nL of compounds dissolved in DMSO, positive controls or DMSO only was transferred to the assay plate. Following compound addition, 3 uL of human liver microsomes (XenoTech, Kansas City, KS) at final concentration of 0.5 mg/mL and 1uL of B-Nicotinamide adenine dinucleotide 2'-phosphate (NADPH) at final concentration of 0.5 mg/mL were transferred to the assay plate. The plates were incubated at 37 C for 16 hours. 1 uL of LiveBLAzer detection mixture was added to each well and the plates were incubated at room temperature in the dark for 2 h. Fluorescence intensity at 460 and 530 nm emission and 405 nm excitation were measured by an Envision plate reader. For cell viability readout that measures cytotoxicity, 4 ul/well of CellTiter-Glo reagent was added into the assay plates using a Flying Reagent Dispenser. After 30 min incubation at room temperature, the luminescence intensity in the plates was measured using a ViewLux plate reader.
# % is set by controls: 0 for no effect and ±100 for the full control effect.
row,Compound,"activity change, negative = cytotoxicity"
1,CCCCCN=C(N)N/N=C/c1c[nH]c2ccc(OC)cc12,1.51% [at 30.3 µM]
2,CCCCCC#CC(=O)OC,-2.79%
3,O=P(O)(O)Oc1ccccc1,3.95%
4,COc1cc(C(=O)NC2CCCNC2)cc(OC)c1OC (stereo not given),4.4% [at 30.3 µM]
5,CC(Oc1cc(Cl)ccc1Cl)C(=O)O (stereo not given),-7.34%
6,CNc1c2c(nn1C)CCCC2,-16.9% [at 30.3 µM]
7,CCCCCCCCCCCCCCCC/C=C/C1CC(=O)OC1=O (stereo not given),-4.26% [at 30.3 µM]
8,O=CN1CCCCC1,-14.7%
9,O=C(CCc1ccc(O)cc1)c1c(O)cc(O)cc1O,-7%
10,CCC(=O)Nc1ccc(O)cc1,7.71% [at 30.3 µM]
11,O=C(O)CNCC(=O)O,-6.14% [at 5.99 µM]
12,O=C(CCOCCOCCOCCOCCC(=O)Nc1c(I)cc(I)c(C(=O)O)c1I)Nc1c(I)cc(I)c(C(=O)O)c1I,-11.9% [at 30.3 µM]
13,CCCC(=O)OCOC(=O)C1=C(C)NC(C)=C(C(=O)OC)C1c1cccc(Cl)c1Cl (stereo not given),4.77% [at 30.3 µM]
14,CCOC(=O)O[C@H](C)OC(=O)c1ccc2c(c1)cc(C(=O)NC1CCN(C(C)C)CC1)n2Cc1cc(-c2ccc(Cl)s2)on1,-8.09%
15,CCCCCCCCSCc1cc(C)c(O)c(CSCCCCCCCC)c1,16.2%
16,COc1ccc2c(c1)C(=O)N(CCc1ccc(S(=O)(=O)NC(=O)NC3CCCCC3)cc1)C(=O)C2(C)C,24% [at 30.3 µM]
17,CC(C)=CCC[C@@](C)(O)[C@H]1CC=C(C)CC1,3.7% [at 30.3 µM]
18,Cc1ccc(Cl)c(OCC(O)CNC(C)(C)C)c1 (stereo not given),15.4% [at 30.3 µM]
19,CCCCCCCCN,0.954%
20,COc1ccccc1OC(=O)Oc1ccccc1OC,4.31% [at 30.3 µM]

row,Compound,"activity change, negative = cytotoxicity"
1,Cc1cccc(C(C)(C)C)c1O,-0.482%
2,Cc1nc2n(c(=O)c1CCN1CCC(C(=O)c3ccc(F)cc3)CC1)CCS2,1.12% [at 30.3 µM]
3,CC(O)CN(CCCN(C)C)CCCN(C)C (stereo not given),-8.3%
4,CCCCCc1ccc(N)cc1,2.81%
5,CCCCCCCCCCCCCCNCCO,-1.6% [at 30.3 µM]
6,CCC(C)c1cc([N+](=O)[O-])cc([N+](=O)[O-])c1OC(=O)OC(C)C (stereo not given),-37.9%
7,O=c1[nH]ncc2ccccc12,0.222%
8,CCN1CCCC1CNC(=O)c1cc(S(=O)(=O)CC)c(N)cc1OC (stereo not given),-0.549% [at 30.3 µM]
9,NC(=O)CC[C@@H](N)C(=O)O,0.405% [at 30.3 µM]
10,NS(=O)(=O)c1cc2c(cc1Cl)NC(C(Cl)Cl)NS2(=O)=O (stereo not given),0.0763% [at 30.3 µM]
11,COc1ccc([C@@H]2Sc3ccccc3N(CCN(C)C)C(=O)[C@@H]2OC(C)=O)cc1,1.28% [at 30.3 µM]
12,O=C(OCc1ccccc1)C(=O)OCc1ccccc1,0.22%
13,CC(C)(C)C1=CC(=O)C(C(C)(C)C)=CC1=O,7.46% [at 30.3 µM]
14,CCOC(=O)N1CCC(Nc2ccc(Cl)cc2N)CC1,0.686% [at 30.3 µM]
15,C=Cc1ccccc1,-0.524%
16,CCCCCCCCCCCCCCN(C)C,6.35% [at 13.5 µM]
17,CC(C)CC(=O)N[C@H](C(=O)N[C@H](C(=O)N[C@@H](CC(C)C)[C@@H](O)CC(=O)N[C@@H](C)C(=O)N[C@@H](CC(C)C)[C@@H](O)CC(=O)O)C(C)C)C(C)C (Isovaleryl-VV[Sta]A[Sta]-OH),-0.906% [at 30.3 µM]
18,CCCCCCCCOCCCN,2.06%
19,CC(C)Nc1nc(N)nc(Cl)n1,-12.6%
20,CC(=O)CC(C)C,6.72%
